Compounds without any hit were thinned out: in the full panel of roughly 79,000, 15% have a hit. Values without a mark were called inactive. Active and inactive are the calls of the source. No stated cut-off is given here; in the data, active means growth inhibition above about 70%; inactive means the rest.

The nature of this assay: NCI Yeast Anticancer Drug Screen. Data for the rad14 strain (AID 159).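 Further: 0% = growth of vehicle-treated control cultures.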 As to conditions: S. cerevisiae rad14 strain growth inhibition, active compounds read high. On the procedure:
Growth inhibition of yeast strains with defined genetic alterations is measured as a screen for potential anti-cancer activity. Selected strains with alterations in DNA damage repair or cell cycle control were exposed to compounds and growth inhibition was measured relative to vehicle treated controls. The strain used in this assay is rad14

Consider `Cc1ccc(CCC2=CCCc3c2ccc2ccccc32)cc1`, for which the growth inhibition runs as follows: (at 1.2 µM) -4%; (at 3.7 µM) -4%; (at 11.0 µM) 0%; (at 33.0 µM) 6%; (at 100.0 µM) 13%.
For the compound `CCCCN1C(=O)N(c2ccc(OCC)cc2)C2N(CCCC)C1C(C)(C)C2(C)C` (stereo not given), the growth inhibition by setting is: (at 1.2 µM) -1%; (at 3.7 µM) -6%; (at 11.0 µM) -6%; (at 33.0 µM) 15%; (at 100.0 µM) 72% (active).
As for `O=C(Nc1ccc(Cl)cc1)OCC#CCCl`, the growth inhibition is, setting by setting: (at 1.2 µM) 3%; (at 3.7 µM) 12%; (at 11.0 µM) -5%; (at 33.0 µM) -4%; (at 100.0 µM) 24%.
In the same order, the values of `CCC/C(Cl)=N\OC(=O)Nc1cccc(C(F)(F)F)c1` are 12%, 14%, 16%, 23% and 20%.
`COc1ccc(/C(C)=N/OC(=O)c2c(-c3ccccc3Cl)noc2C)cc1CN1CCOCC1`: the growth inhibition (at 1.2 µM) is -8%; the growth inhibition (at 3.7 µM) is -17%; the growth inhibition (at 11.0 µM) is -20%; the growth inhibition (at 33.0 µM) was 45%; the growth inhibition (at 100.0 µM) was 91% (active).
For the compound `CC(=O)OCCOCNC(=S)N/N=C(\C)c1cnccn1`, the growth inhibition runs as follows: (at 1.2 µM) -8%; (at 3.7 µM) -12%; (at 11.0 µM) 5%; (at 33.0 µM) 46%; (at 100.0 µM) 84% (active).
In the same order, the values of `[N-]=[N+]=NC1=C(c2ccccn2)C(=O)c2cccc3cccc1c23` are 2%, 5%, 11%, 26% and 63%.
On the same counts, the results for `Clc1ccc(SC(/C=C/NNC2=NC(c3ccccc3)C(c3ccccc3)=NN2)c2ccccc2)cc1` (stereo not given) are 1%, 6%, 2%, 50% and 91% (active).
